Assay outcomes from PubChem BioAssay.
Shown is part of a subset that was picked to be rich in hits.
ST2 inh – IL1RL1 inhibition. AlphaLISA ST2-Fc/biotin-IL-33 interaction, 1 h. inhibition, % for hits at 17 µM. hit rate 2.3% among 78,000; in the data active means inhibition above about 30%
Hits are given with their value; . = inactive.

SMILES	ST2 inh
COc1c(/C=C2/OC(=O)c3c2cc(C)[nH]c3=O)ccc(Cl)c1Cl	.
C=CCN1C(=O)/C(=C/c2ccccc2)SC1=Nc1cccc([N+](=O)[O-])c1	47%
COc1ccc(NC(=O)N[C@H]2CO[C@H]3[C@@H]2OC[C@H]3OC(=O)Nc2ccc(C(C)=O)cc2)cc1	.
COc1ccc(-c2nc3s/c(=C\c4ccc(OC)c(OC)c4)c(=O)n3n2)cc1	38.0%
N#Cc1cc(C#N)c(SCc2ccc([N+](=O)[O-])cc2)nc1N	.
O=C(CCN1CCC(O)(c2cccnc2)CC1)N1CCc2ccccc2C1	.
O=c1nc(-c2ccccc2)c2ccccc2[nH]1	.
CCCCOC(=O)C1=C(C)Nc2nnnn2C1c1cccs1 (configuration not stated)	.
COc1ccc(NC(=O)c2ccc(Br)cc2)c([N+](=O)[O-])c1	.
CC(C)n1c(-c2ccccc2)csc1=Nc1ccccc1	70%
COc1cccc(/C=C2\C(=O)Nc3ccc(Br)cc32)c1OC	.
Cc1ccc(C2CC(c3ccccc3)n3nc(N)nc3N2)cc1 (configuration not stated)	.
CC(C)(C)c1ccc(C(=O)N2CCN(c3ccc([N+](=O)[O-])c(NCc4ccco4)c3)CC2)cc1	31%
Cc1cccc(C(=O)N2C(C)CCCC2C)c1 (configuration not stated)	.
Cc1cccc(N=Cc2cc3c(cc2[N+](=O)[O-])OCO3)c1	33%
COc1cc(-c2cc(C)c3cccc(OC)c3n2)cc2c1OCCN(CC(N)=O)C2	.
COc1ccc(NC(=O)[C@@H]2CC3c4ccccc4C2c2ccccc23)c(OC)c1	.
Cc1n[nH]c(C)c1S(=O)(=O)N1CCC(C(=O)NC2CCCCCC2)CC1	.
O=C(c1ccccc1)c1cccc(N2C(=O)C3C4C=CC(C4)C3C2=O)c1 (configuration not stated)	.
O=c1c2sccc2n(Cc2ccccc2F)c(=O)n1-c1ccccc1	.
COc1ccccc1/C=C/C1=NC(=C\C(Cl)=C\c2ccccc2)/C(=O)O1	.
CC1=NN(c2ccc(Br)cc2)C(=O)/C1=C\c1ccc(-c2cccc([N+](=O)[O-])c2)o1	.
O=[N+]([O-])c1ccc(/C=C/c2ccc3ccccc3n2)o1	67%
COC(=O)C1=C(NC(=O)c2cc(Cl)ccc2Cl)CCS1	.
Cc1ccccc1C1=N/C(=C\c2cccc(F)c2)C(=O)O1	.
SMILES	ST2 inh
Cc1cccc(CCNc2nncc(-c3ccc4ccccc4c3)n2)n1	.
COC(=O)c1c(NC(=O)c2sc3ccccc3c2Cl)sc2c1CCN(C)C2	37.0%
CCOC(=O)C1(Cc2ccccc2Cl)CCN(C(=O)C#Cc2ccccc2)CC1	.
CN(C)C(=O)c1ccc2c(c1)NC(=O)C1CCCCN21 (configuration not stated)	.
Cc1cccc(N2CCN(C(=O)CC3C(=O)NCCN3Cc3ccccc3F)CC2)n1 (configuration not stated)	.
CC1(C)CCCC2=C1CC1C(=O)NN(c3ccccc3)C(=O)C1C2 (configuration not stated)	.
CC(C)c1ccc(OCC(O)CN2CCCCC2C)cc1 (configuration not stated)	.
Cc1ccc(C(=O)Nc2ccccc2C(N)=O)cc1Cl	.
COc1ccc(N(C(=O)Cc2ccc(F)cc2)C2C=CS(=O)(=O)C2)c(OC)c1 (configuration not stated)	.
O=C(NCCN1CCOCC1)c1cc(=O)[nH]c2ccc(S(=O)(=O)N3CCCCCC3)cc12	.
Cc1ccc(NC(=O)C(C)C)c(C(=O)N(C)Cc2cnc3ccccn23)c1	.
CSCc1ccc(C(=O)N(C)CC2CCN(CCc3ccc(Cl)cc3)CC2)o1	.
Cc1ccccc1C(=O)Nc1ccc([N+](=O)[O-])cc1	.
COc1ccc2cc3cc(C(=O)NC4CC4)sc3nc2c1	.
COc1ccc(-n2nc3ccc(NC(=O)c4ccc(OC)c(Cl)c4)cc3n2)cc1	33%
O=C1CCCC2=C1C(c1ccc(O)cc1)n1nc(SCc3ccccc3Cl)nc1N2 (configuration not stated)	.
COc1cc(CCCO)cc(-c2cc(CCCO)cc(OC)c2O)c1O	.
CC(Nc1ccc(Cl)cc1N)c1ccccc1 (configuration not stated)	57.0%
c1ccc(-c2nc3c(c(NCc4cn5c(n4)SCC5)n2)CCNC3)cc1	.
O=C(NC1CCCCC1)N1Cc2[nH]cnc2C[C@H]1c1nc(-c2ccc(OC(F)(F)F)cc2)no1	.
CCCCOc1ccc(N2C(=O)C3C(C2=O)[C@H]2C=C[C@@H]3CC2)cc1 (some centres not stated)	.
Cn1c(=O)c2c(nc(Oc3ccccc3)n2C)n(C)c1=O	.
COc1cc(C(=O)N2CCCN(C)C3(CCN(C)CC3)C2)nc(OC)n1	33%
Cn1c(CN(CC2CCN(C3CCCC3)CC2)CC2CCCO2)nc2ccccc21 (configuration not stated)	.
COc1cccc(OCCSc2nc(C)cc(=O)[nH]2)c1	.
Oc1ccc(-c2csc(Nc3ncccn3)n2)cc1O	44.0%
